Assay results taken from the antibiotic and cytotoxicity screens of Wong et al. (2023).
Hit rate of the full screen: of about 39,000 compounds, about 1,500 (3.8%) were called active. The sample holds actives, similar compounds and a random draw of the others, so the mix is not that of the screen.

These compounds were tested on HSkMC (human skeletal muscle cells) (assay: cytotoxicity call (relative viability < 0.9)). Conditions: 10 µM.

Row | SMILES | cytotoxicity call
1 | O=C(O[C@@H]1O[C@H]2COC(=O)c3cc(O)c(O)c(O)c3-c3c(cc(O)c(O)c3O)C(=O)O[C@@H]([C@H]1O)[C@@H]2O)c1cc(O)c(O)c(O)c1 | inactive
2 | COc1ccc([Si](C)(C)[C@@H]2[C@@H](CCO)O[C@]3(C(=O)N(Cc4ccc(N5C(=O)c6cccc7cccc5c67)cc4)c4ccccc43)[C@H]2C)cc1 | inactive
3 | C[C@@H]1CN([C@H](C)CO)C(=O)c2cccc(NC(=O)Nc3ccc(C(F)(F)F)cc3)c2O[C@@H]1CN(C)C(=O)Nc1ccc(F)cc1 | inactive
4 | C[C@@H]1CN([C@@H](C)CO)C(=O)Cc2cc(NS(=O)(=O)c3ccccc3)ccc2O[C@@H]1CN(C)Cc1ccc(-c2ccccc2)cc1 | active
5 | C[C@@H]1CN([C@H](C)CO)C(=O)Cc2cc(NC(=O)Cc3cn(C)c4ccccc34)ccc2O[C@H]1CN(C)Cc1ccc(C(F)(F)F)cc1 | inactive
6 | C[C@H]1CN([C@@H](C)CO)C(=O)Cc2cc(NC(=O)Cc3ccccc3)ccc2O[C@@H]1CN(C)S(=O)(=O)c1ccc(F)cc1 | inactive
7 | COc1ccc([Si](C)(C)[C@@H]2[C@@H](CCn3cc(CCO)nn3)O[C@]3(C(=O)N(Cc4ccc(N5C(=O)c6cccc7cccc5c67)cc4)c4ccccc43)[C@H]2C)cc1 | active
8 | C[C@H](CO)N1C[C@H](C)[C@@H](CN(C)Cc2ccc(C(F)(F)F)cc2)Oc2ccc(NC(=O)Nc3ccccc3)cc2C1=O | inactive
9 | C[C@@H]1CN([C@@H](C)CO)C(=O)Cc2cc(NC(=O)Cc3cn(C)c4ccccc34)ccc2O[C@@H]1CN(C)Cc1ccc(Cl)c(Cl)c1 | inactive
10 | COc1ccc(S(=O)(=O)N2C[C@@H](O)COC[C@H]3O[C@@H](CC(=O)NCCCN(C)C)CC[C@@H]32)cc1 | inactive
11 | COc1cc(C(=O)NCCCN2CCCN(CCCNC(=O)c3cc(OC)c(OC)c(OC)c3)CC2)cc(OC)c1OC | inactive
12 | C[C@@H]1CCCCO[C@@H](CN(C)S(=O)(=O)c2ccccc2)[C@H](C)CN([C@H](C)CO)C(=O)c2cc(NS(=O)(=O)c3ccc(Cl)cc3)ccc2O1 | inactive
13 | COc1ccc(S(=O)(=O)N2C[C@@H](O)COC[C@@H]3O[C@@H](CC(=O)NCCCN4CCOCC4)CC[C@H]32)cc1 | inactive
14 | OCc1ncc[nH]1 | inactive
15 | CO[C@@H]1CN(C)C(=O)c2cc(NS(=O)(=O)c3cn(C)cn3)ccc2OC[C@@H](C)N(CCC(F)(F)F)C[C@H]1C | inactive
16 | C[C@H]1CN([C@@H](C)CO)C(=O)Cc2cc(NC(=O)Nc3ccc(C(F)(F)F)cc3)ccc2O[C@@H]1CN(C)Cc1ccc(-c2ccccc2)cc1 | active
17 | O=C([O-])c1ccccc1-c1c2cc(I)c(=O)c(I)c-2oc2c(I)c([O-])c(I)cc12.[Na+].[Na+] | inactive
18 | COCC(=O)N1CC[C@]2(CC1)CN(Cc1cccc(c1)OC)[C@H](CO)c1c2c2ccc(cc2n1C)OC | inactive
19 | C[C@H](CO)N1C[C@H](C)[C@H](CN(C)Cc2ccc(Oc3ccccc3)cc2)Oc2cc(-c3ccncc3)ccc2S1(=O)=O | inactive
20 | C[C@H](O)C#Cc1ccc2c(c1)O[C@H](CN(C)C(=O)CN(C)C)[C@H](C)CN([C@@H](C)CO)S2(=O)=O | inactive
21 | C[C@@H]1CCCCO[C@H](CN(C)C(=O)NC2CCCCC2)[C@H](C)CN([C@H](C)CO)C(=O)c2cc(NC(=O)NC3CCCCC3)ccc2O1 | inactive

Row | SMILES | cytotoxicity call
22 | Cc1noc(C)c1NC(=O)Nc1ccc2c(c1)C(=O)N([C@H](C)CO)C[C@@H](C)[C@@H](CN(C)Cc1ccc3c(c1)OCO3)OCCCC[C@@H](C)O2 | inactive
23 | COc1ccc(CN(C)C[C@H]2OCCCC[C@@H](C)Oc3ccc(NS(=O)(=O)c4ccc(OC)cc4)cc3C(=O)N([C@H](C)CO)C[C@H]2C)cc1 | inactive
24 | CO[C@H]1O[C@H](CO)[C@@H](OC(=O)Nc2ccc(Oc3ccccc3)cc2)[C@H](OC(=O)Nc2ccccc2)[C@H]1OC(=O)Nc1ccccc1 | inactive
25 | C[C@H]1CCCCO[C@@H](CN(C)Cc2ccc(C(F)(F)F)cc2)[C@@H](C)CN([C@@H](C)CO)C(=O)c2cc(NC(=O)Nc3ccc4c(c3)OCO4)ccc2O1 | inactive
26 | C[C@@H]1CCCCO[C@@H](CN(C)Cc2ccc(C(F)(F)F)cc2)[C@@H](C)CN([C@H](C)CO)C(=O)c2cc(NS(=O)(=O)c3ccccc3)ccc2O1 | inactive
27 | O=C(C[C@@H]1CC[C@@H]2[C@H](COC[C@@H](O)CN2C(=O)c2ccc3c(c2)OCO3)O1)NCCN1CCCC1 | inactive
28 | CC(C)(C)[S@@](=O)N1Cc2cc(C(=O)NCCc3ccncc3)nc(-c3cccc(-c4ccccc4)c3)c2[C@H]1CCO | active
29 | COc1ccc(NC(=O)Nc2ccc3c(c2)C(=O)N([C@H](C)CO)C[C@H](C)[C@H](CN(C)S(=O)(=O)c2ccccc2)OCCCC[C@H](C)O3)cc1 | inactive
30 | Cc1ccc(S(=O)(=O)Nc2ccc3c(c2)C(=O)N([C@H](C)CO)C[C@@H](C)[C@@H](CN(C)C(=O)Nc2cccc4ccccc24)O3)cc1 | inactive
31 | C[C@@H]1CN([C@H](C)CO)C(=O)c2cccc(NC(=O)Nc3ccc(C(F)(F)F)cc3)c2O[C@H]1CN(C)Cc1ccc(-c2ccccc2)cc1 | inactive
32 | C[C@H](CO)N1C[C@H](C)[C@H](CN(C)C(=O)Nc2ccc(F)cc2)Oc2ccc(NC(=O)Nc3ccc(C(F)(F)F)cc3)cc2C1=O | inactive
33 | COc1ccccc1CN(C)C[C@H]1OCc2ccccc2-c2c(n(C)c3ccccc23)C(=O)N([C@H](C)CO)C[C@@H]1C | inactive
34 | C[C@@H]1CN([C@@H](C)CO)C(=O)c2cc(NC(=O)CCC(F)(F)F)ccc2O[C@@H](C)CCCCO[C@@H]1CN(C)C(=O)Nc1ccc(C(F)(F)F)cc1 | inactive
35 | C[C@@H]1CCCCO[C@@H](CN(C)S(=O)(=O)c2ccc(F)cc2)[C@@H](C)CN([C@H](C)CO)C(=O)c2cc(NC(=O)c3ccccc3)ccc2O1 | inactive
36 | C[C@@H]1CN([C@H](C)CO)C(=O)c2cc(NC(=O)NC3CCCCC3)ccc2O[C@H]1CN(C)C(=O)Nc1cccc2ccccc12 | inactive
37 | Cc1noc(C)c1S(=O)(=O)Nc1ccc2c(c1)C(=O)N([C@H](C)CO)C[C@@H](C)[C@@H](CN(C)Cc1ccc(Oc3ccccc3)cc1)O2 | inactive
38 | Cc1noc(C)c1S(=O)(=O)N(C)C[C@H]1Oc2ccc(NS(=O)(=O)c3cn(C)cn3)cc2CC(=O)N([C@@H](C)CO)C[C@@H]1C | inactive
39 | C[C@@H]1CCCCO[C@@H](CN(C)Cc2ccc(C(F)(F)F)cc2)[C@H](C)CN([C@@H](C)CO)C(=O)c2cc(NC(=O)Nc3ccc(F)cc3)ccc2O1 | inactive
40 | O=C(C[C@@H]1CC[C@H](NS(=O)(=O)c2ccc(F)cc2)[C@H](CO)O1)NCc1ccc(Cl)c(Cl)c1 | inactive
41 | C[C@H](CO)N1C[C@H](C)[C@@H](CN(C)Cc2ccc(C(=O)O)cc2)OCCCC[C@H](C)Oc2ccc(NC(=O)C3CCCCC3)cc2C1=O | inactive
42 | C[C@@H]1CN([C@@H](C)CO)C(=O)Cc2cc(NC(=O)Nc3ccc(C(F)(F)F)cc3)ccc2O[C@@H]1CN(C)C(=O)Nc1cccc2ccccc12 | active

Row | SMILES | cytotoxicity call
43 | C[C@@H]1CCCCO[C@H](CN(C)Cc2ccc(C(F)(F)F)cc2)[C@H](C)CN([C@@H](C)CO)C(=O)c2cc(NS(=O)(=O)c3ccc(F)cc3)ccc2O1 | active
44 | C[C@H](CO)N1C[C@H](C)[C@H](CN(C)C(=O)Nc2cccc3ccccc23)Oc2ccc(NC(=O)Nc3ccccc3)cc2C1=O | inactive
45 | C[C@H](CO)N1C[C@H](C)[C@@H](CN(C)S(=O)(=O)c2ccc(Cl)cc2)OCc2cn(nn2)CCCC1=O | inactive
46 | C=CCC[C@@H](Cc1ccc(F)cc1)C(=O)OC[C@H]1CCCN1C(=O)[C@H](CC=C)CC(=O)N(CCO)Cc1ccccc1 | inactive
47 | CCCNC(=O)C[C@H]1CC[C@H]2[C@@H](COc3ccc(NS(=O)(=O)c4ccccc4C)cc3C(=O)N2C)O1 | inactive
48 | O=C(N1CCOCC1)[C@]1(CCS(=O)(=O)c2ccccc2)N=C(c2ccc(OCCCO)cc2)O[C@@H]1c1ccccc1 | inactive
49 | COc1ccccc1CNC(=O)C[C@H]1CC[C@@H]2[C@H](COC[C@H](O)CN2C(=O)Nc2ccc(F)cc2)O1 | inactive
50 | C[C@@H]1CN([C@H](C)CO)C(=O)Cc2cc(NC(=O)Nc3ccc4c(c3)OCO4)ccc2O[C@@H]1CN(C)Cc1ccc(C(F)(F)F)cc1 | active
51 | C[C@H]1CN([C@@H](C)CO)C(=O)c2cccc(NC(=O)Nc3ccc(C(F)(F)F)cc3)c2O[C@@H]1CN(C)S(=O)(=O)c1ccc(Cl)cc1 | active
52 | COc1ccc(CNC(=O)C[C@H]2C[C@H]3c4cc(NC(=O)NC5CCCC5)ccc4O[C@H]3[C@@H](CO)O2)cc1 | inactive
53 | Cc1cc(C(=O)Nc2cccc3c2O[C@H](CN(C)C(=O)Nc2c(C)noc2C)[C@H](C)CN([C@@H](C)CO)C3=O)n(C)n1 | inactive
54 | O=C(CN1CCOCC1)NCC[C@@H]1CC[C@H](NC(=O)c2ccc3c(c2)OCO3)[C@@H](CO)O1 | inactive
55 | C[C@H]1CN([C@@H](C)CO)C(=O)c2cc(NC(=O)Nc3ccc4c(c3)OCO4)ccc2O[C@@H]1CN(C)C(=O)Nc1cccc2ccccc12 | inactive
56 | C[C@@H]1CN([C@H](C)CO)C(=O)c2cccc(NC(=O)c3ccc(-c4nccs4)cc3)c2O[C@H]1CN(C)Cc1ccc(C(F)(F)F)cc1 | active
57 | O=C(C[C@@H]1CC[C@@H]2[C@H](COC[C@@H](O)CN2S(=O)(=O)c2ccc(F)cc2)O1)NCc1ccc(Cl)c(Cl)c1 | inactive
58 | Clc1ccc(C(Cn2ccnc2)OCc2c(Cl)cccc2Cl)c(Cl)c1.O=[N+]([O-])O (stereo not given) | inactive
59 | O=C(NCCN1CCCC1)[C@H]1[C@H](CO)[C@H]2Cn3c(cccc3=O)[C@@H]1N2C(=O)c1ccccc1 | inactive
60 | COc1ccc2c3c([nH]c2c1)[C@H](CO)N(C[C@]13CCN(CC1)Cc1ccccc1OC)C(=O)Nc1ccc(cc1)F | inactive
61 | COc1ccc(CN(CCN(C)C)c2ccccn2)cc1.O=C(O)C=CC(=O)O | inactive
